# Source: PubChem BioAssay AID1347426 (Functional Genomics Laboratory (NCATS/FGL), 2020)
# Out of some 31,000 sequences screened, about 1,400 (4.5%) were called active.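 How the source made its calls: active means median seed-adjusted z-score above 1 or below -1; inactive means the rest.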 Shown is part of a subset that was picked to be rich in actives.
# Test: Novel Modifiers of Survival Motor Neuron (SMN) Protein: Gene Identification via Genome-wide siRNA Screen;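 further: luminescence tracks full-length SMN protein made from the SMN2 reporter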
# Conditions: HEK293T SMN2-luciferase reporter, siRNA knockdown, 72 h; actives lie on both sides
# Method in brief: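 HEK293T cells stably carrying an SMN2 promoter/splicing cassette–luciferase reporter were reverse-transfected with 1 pmol siRNA per well (druggable-genome library, 3 siRNAs per gene) and grown 72 h at 37 °C. Luminescence, normalized to negative-control siRNA and log10-transformed, was scored as MAD.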
row,Sequence,median seed-adjusted z-score
1,GGACUACAAAGUCGACCAATT against NDUFB10,-0.39 (inactive)
2,AGUACGAUCUUGACUUCAATT against ENO3,-0.142 (inactive)
3,GGCUAUAUCGUCACAAUGATT against ABCA4,-1.09 (active)
4,CCAAUACAGUGGAACCUAUTT against ATXN1,-0.024 (inactive)
5,GGCCUAACCAUAUGCCUAUTT against SS18,0.34 (inactive)
6,UCACAGACGAGGCAUUUAATT against FTCD,-0.27 (inactive)
7,GUAGAUAUGUGGAAACGGATT against FAM48A,-0.506 (inactive)
8,GCCGAGCUCUUUAUCCUCUTT against TRHDE,0.429 (inactive)
9,GGUGGUGAAUGAAGGUUCATT against HINT1,0.873 (inactive)
10,GAAAUCUUCUUGAGUGUAATT against GPR141,-0.777 (inactive)
11,GGACUUUGGUGUGAAUGAATT against ANXA1,-0.114 (inactive)
12,CUACCACGCAGUCAACCUUTT against LTB4R2,-0.26 (inactive)
13,CGGGAGUUUUUGGAACUGATT against MMS19L,0.898 (inactive)
14,GAACGUAGAAUGAAAGUAATT against PSMC1,-2.23 (active)
15,CAGAUGUGGUGAUGCGUGATT against DMBX1,-0.207 (inactive)
16,GCAUUUGGAUGGAUCAUGUTT against CD163,0.021 (inactive)
17,GAAGCUUGAUCUAAUUAUATT against ZNF182,0 (inactive)
18,GCUGCUAUCAGUGAACGGATT against LIN7A,-1.39 (active)
19,CCAAGGAGCUUACUAUGGATT against SETDB2,0.417 (inactive)
20,GGACUUGGAUUCGAGGAUATT against COL15A1,0.161 (inactive)
21,CUUCCGUUAUGAUACAGAATT against GABRA2,-0.272 (inactive)
22,CAUCUUUGCUAGUAAUCUATT against UBA7,2.41 (active)
23,CCUCGAUUGUCUUCCGGAATT against UBA7,2.41 (active)
24,CCUUCUCAACAUAGGAUAATT against ZNF257,0.306 (inactive)

row,Sequence,median seed-adjusted z-score
1,GUCUGUAACUGAGCAAGGATT against YWHAZ,0.721 (inactive)
2,GGGACUUUUGCAAAGGAAATT against CLEC5A,-1.07 (active)
3,CAGUCGACCAGUACAUCAATT against PMS1,0.0538 (inactive)
4,ACUCCAACCGUACCCUUUATT against PPT2,0.0334 (inactive)
5,GGACUCUACCUGACAGAAATT against CAPN13,0.208 (inactive)
6,GGUCUAAAGGUGGAGAUAATT against EIF2C2,-0.183 (inactive)
7,CUGAGAUACUGCAAGCUGATT against IL5RA,-0.357 (inactive)
8,GCGCAGCUCUGGAAUUUGATT against OXCT2,-0.449 (inactive)
9,AGCACAUCUCGGUCCUCCATT against MAPK8IP2,0.284 (inactive)
10,GCACAACUGUAGAGACAGATT against CIDEC,0.189 (inactive)
11,GCAAUGCCCUCUAUCAAUATT against IP6K1,-0.317 (inactive)
12,ACAAUGAACUGGAUCAACATT against TBX20,0.00303 (inactive)
13,GAUCAGGUGCUGUUCCAUATT against DGAT2L3,0.247 (inactive)
14,AGAUGUACGAGGAAAAGUATT against WNK4,0.385 (inactive)
15,ACUCCUCUCUGUUAAUGGATT against LIN7C,0.021 (inactive)
16,GAGAAAUCGUGCUCAGUUATT against CNOT8,0.375 (inactive)
17,CAUCGCCUAUAUGAAAUAUTT against PLA2G10,1.07 (active)
18,CUUUCGGUUUGAAGAAUAATT against ZC3H15,0.191 (inactive)
19,CCUGGAGAGUUACUUUGAATT against CCL23,-0.285 (inactive)
20,CAGUGUGGAUACUAAUAAATT against PMVK,0.269 (inactive)
21,GCAUGAUCUAGAUCGAGUATT against UQCRFS1,-1.28 (active)
22,CCUAAAGCCUGAAGAAGAATT against TXNDC2,-1.29 (active)
23,CCGCAGAUCCUGUAGACUATT against PARD3B,0.306 (inactive)
24,GCAUCUGCUGUAUCGAUGATT against MCM4,0.0057 (inactive)

row,Sequence,median seed-adjusted z-score
1,GACCCAAAGCGGCAGCAAATT against KLRC2,-0.472 (inactive)
2,CGGCCGCUCUAUAAGCUGATT against LLGL1,-1.13 (active)
3,GCUUCGAAUGGAUCUAGAATT against MYH8,0.0648 (inactive)
4,GGACAAAGCAUUGACAAUUTT against KCNJ13,0.327 (inactive)
5,GCAAGACCACGCUCCUUUATT against ARL11,1 (active)
6,GCAGAUAAGUGAACGAGAUTT against SAMHD1,-1.33 (active)
7,GCCUUCGAGUUCCUUGUUUTT against COX6B2,-0.544 (inactive)
8,GAUGUACCUUGAUACAGUATT against IDH3A,0.137 (inactive)
9,GCACAUAAGGAGGCGAUUATT against WDR33,3.27 (active)
10,GCGUUGACCAAGACUCAUATT against TP53BP2,0.157 (inactive)
11,GCAGCUUCACCUAUCCGAUTT against KLF4,0.883 (inactive)
12,GGAAGCUCCUUGUCAAGAUTT against MECP2,-0.332 (inactive)
13,GCAGCUUCAAGAUCAAUGATT against ANTXR1,-0.0849 (inactive)
14,GGUUUCAACUGGACUUCUATT against MFSD5,0.205 (inactive)
15,CAUGGACCCUGAUGACAUATT against UROD,1.11 (active)
16,GAACUUAGACCAACUUUAATT against COX5A,-0.348 (inactive)
17,UGCACGAUCUUCUACCCAATT against TKTL1,-0.495 (inactive)
18,GGUCAACAAUGCUUAUGCATT against DHRS1,0 (inactive)
19,GACUGCUGCUUAUCAACAATT against SPR,0.0329 (inactive)
20,CAUGGAACAUUGUGAGAAATT against RPS6KB1,1.4 (active)
21,UAAACUCGUUAGUCAAUUATT against SLC7A9,0.194 (inactive)
22,UGCUCGUGCUCGUUCCAAATT against ING4,-0.152 (inactive)
